Only some compounds are listed: those with a hit (about 5.7% of all), similar ones and a draw of the others.
ATXN2 expr inh – Primary qHTS for Inhibitors of ATXN expression; Potency, µM (doses to about 57 µM), inactives show at the top dose activity change, negative = inhibition, usual class: inhibitors; hit rate 0.72% among 360,000; HEK-293 ATXN2-luciferase reporter, luminescence, 24 h; further: potency means the concentration at half of the fitted maximal effect; on the % scale 0 is the no-effect control and ±100 the full control effect; nearly all actives have a fitted effect of over 55% in size
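ATXN2-luciferase reporter cells (luciferase flanked by upstream and downstream ATXN2 gene portions) were treated 24 h at 37 °C with compounds at up to 57 uM. SteadyGlo luminescence gave expression; GF-AFC fluorescence gave viability.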
S2 tox – Viability Counterscreen for Primary qHTS for Inhibitors of ATXN expression; S2 cells (HEK-293 line with an ATXN2-luciferase reporter) viability, CellTiter-Fluor protease fluorescence, 24 h; Potency, µM (doses to about 56.7 µM), usual class: cytotoxic; hit rate 0.49% among 400,000; further: potency means the concentration at half of the fitted maximal effect; nearly all actives have a fitted effect of over 40% in size
IL-1B inflam inh – qHTS for Inhibitors of Inflammasome Signaling: IL-1-beta AlphaLISA Primary Screen. hit rate 4.7% among 360,000. activity change, % at 57.5 µM. AID 743279, 2014. THP-1 LPS/ATP IL-1B secretion, AlphaLISA, 16 h; active compounds read low; in the data active means activity change below about -50%; inconclusive means mostly about -30% to -49%; further: on the % scale 0 is the no-effect control and ±100 the full control effect
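Secreted IL-1B measured by AlphaLISA bead assay after 16 h compound exposure of THP-1 cells; compounds (final up to 57.5 uM) added 1 h before LPS (250 ng/mL) and ATP (1.25 mM) stimulation; lower signal means less secretion.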
TGFb SMAD3 inh – qHTS for Inhibitors of TGF-b; HepG2 CAGA-GFP TGF-b/SMAD3 reporter, GFP fluorescence, 18 h; TGF-beta stimulated, 500 pg/mL final; Potency, µM (titrated, usually from 46.1 µM), inactives show at the highest dose activity, negative = inhibition, hits mostly inhibitors; hit rate 1.2% among 410,000; further: potency means the concentration at half of the fitted maximal effect; on the % scale 0 is the no-effect control and ±100 the full control effect; nearly all actives have a fitted effect of over 65% in size
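GFP signal (ex488/em500-530) from TGF-beta-stimulated HEPG2 CAGA-GFP cells, 500 pg/mL final, 18 h at 37 degrees C in DMEM plus 1% FBS, normalized to unstimulated and DMSO-stimulated controls.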
HepG2 tox – qHTS for Inhibitors of TGF-b: Cytotox Counterscreen; AID 588856, 2011; hit rate 0.76% among 410,000; Potency, µM (series often up to 46.1 µM), without a hit: at the highest dose activity change, negative = cytotoxicity, most hits filed as cytotoxic; HepG2 CAGA-GFP viability, ATP luminescence, 18 h; further: potency means the concentration at half of the fitted maximal effect
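HepG2 CAGA-GFP cells (1000/well, DMEM with 1% FBS) received compound, then TGF-beta at 500 pg/mL final, and were incubated 18 hours at 37 degrees C. Viability was read by CellTiter-Glo luminescence. Media-only wells were set as complete cell-killing and DMSO as no toxicity.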
* = called active by the depositor. Unless noted, the call rests on the fitted dose curve; in most records, active means well fitted curve in the direction sought with a large enough effect; inconclusive means small, poorly fitted or top-dose-only effect, or another doubt; inactive means no such curve, though single readings can be large; an effect the other way counts as inactive or inconclusive.

Screening CCCCCCCCCCCCCCCCCC(=O)OCCO returned S2 tox inactive.
Screening Cc1cccc2c(C(O)c3cn(C)c4ccccc34)c[nH]c12 (stereo unspecified) returned TGFb SMAD3 inh inconclusive and HepG2 tox -35.1%.
For CC(=O)Nc1ccc([C@H](C)C(=O)Nc2ncc(C(C)C)s2)cc1 the results were ATXN2 expr inh 0.344µM*.
Screening Cc1cc(Cl)c(OCCCNCc2ccccc2)c(Br)c1 returned ATXN2 expr inh inconclusive, S2 tox inconclusive, IL-1B inflam inh inconclusive, TGFb SMAD3 inh inconclusive and HepG2 tox 10µM*.
Screening C#CCN(C[C@@H]1[C@@H](OC(=O)NCc2ccccc2F)[C@@H](OC(=O)NCc2ccccc2F)CN(C(=O)OC(C)C)N1C(=O)OC(C)C)S(=O)(=O)c1ccc(C)cc1 returned ATXN2 expr inh -3.1%, S2 tox inactive, IL-1B inflam inh -20.3, TGFb SMAD3 inh 1.1% and HepG2 tox -14.8%.
For CCCCCCC1CC(CC(=O)Nc2ccc([N+](=O)[O-])cc2)C(=O)O1 (stereo unspecified) the results were ATXN2 expr inh -22.3%, S2 tox inactive, IL-1B inflam inh -60.7*, TGFb SMAD3 inh inconclusive and HepG2 tox 1.6%.
Screening CC(C)(C)c1cc(CCC(=O)NCCc2ccccn2)cc(C(C)(C)C)c1O returned ATXN2 expr inh -0.6%, S2 tox inactive, IL-1B inflam inh 23.8, TGFb SMAD3 inh -1.7% and HepG2 tox -8.4%.
For COc1ccc(CC(N)c2csc(NC(=O)c3cc(C(C)(C)C)nn3Cc3ccccc3)n2)cc1 (stereo unspecified) the results were ATXN2 expr inh inconclusive, S2 tox inactive, IL-1B inflam inh -78.2*, TGFb SMAD3 inh inconclusive and HepG2 tox 11.2µM*.
For COC(=O)C1=CN(c2cccc(C(F)(F)F)c2)C=C(C(=O)OC)C1c1ccc(O)c(OC)c1 the results were ATXN2 expr inh -28.4%, S2 tox inconclusive, IL-1B inflam inh -50.9*, TGFb SMAD3 inh inconclusive and HepG2 tox -6.8%.
COc1ccccc1NC(=O)CN1C(=O)CC(c2ccc(C)c(C)c2)=Nc2ccccc21 was read as ATXN2 expr inh 23.0%, S2 tox inconclusive, TGFb SMAD3 inh inconclusive and HepG2 tox -11.0%.
`C/C(=C\C(=O)c1ccc(Br)cc1)Nc1cccc(Cl)c1` gave ATXN2 expr inh 59.4%, S2 tox inactive, IL-1B inflam inh 17.8, TGFb SMAD3 inh -6.3% and HepG2 tox -39.1%.
Cc1ccc(C)n1-c1cccc(S(=O)(=O)N2CCOCC2)c1 was read as ATXN2 expr inh inconclusive, S2 tox inconclusive, IL-1B inflam inh inconclusive, TGFb SMAD3 inh -4.2% and HepG2 tox -3.5%.
Screening CCn1c(SCC(=O)Nc2ccc(C(C)=O)cc2)nc2nc3c(cc2c1=O)CCCC3 returned ATXN2 expr inh inconclusive, S2 tox 28.2µM*, IL-1B inflam inh -54.6*, TGFb SMAD3 inh 2.8% and HepG2 tox -19.1%.
`CC(C)c1ccc(NC(=O)c2cc(-c3cc(F)ccc3OCC3CCCO3)n[nH]2)cc1` (stereo unspecified) gave ATXN2 expr inh -1.9%, S2 tox inactive, IL-1B inflam inh -10.5, TGFb SMAD3 inh -0.2% and HepG2 tox 5.4%.
Screening CCc1ccc(C2NC(=S)NC3=C2C(=O)N(c2ccccc2OC)C(c2ccc(CC)cc2)N3)cc1 (stereo unspecified) returned ATXN2 expr inh inconclusive, S2 tox inconclusive, IL-1B inflam inh -78.7*, TGFb SMAD3 inh inconclusive and HepG2 tox -81.4%.
Screening COc1ccc(S[C@@H](CCN2CC[C@H](NC(=O)OCc3ccccc3)CCC2=O)c2ccccc2)cc1 returned ATXN2 expr inh -31.6%, S2 tox inconclusive, IL-1B inflam inh -52.8*, TGFb SMAD3 inh 12.6µM* and HepG2 tox -38.8%.
COc1ccc(NC(=O)CN2C(=O)COc3ccc(S(=O)(=O)NC4CCCC4)cc32)cc1OC was read as ATXN2 expr inh 6.3%, S2 tox inactive, TGFb SMAD3 inh -31.9% and HepG2 tox -10.8%.
For Cc1sc2ncnc(N3CCC(C(=O)NCC(=O)Nc4ccc(F)c(F)c4)CC3)c2c1C the results were ATXN2 expr inh inconclusive, S2 tox inconclusive, IL-1B inflam inh -78.9*, TGFb SMAD3 inh inconclusive and HepG2 tox -27.9%.
`Fc1ccc(-c2nc3n(n2)Cc2ccccc2-3)cc1` gave ATXN2 expr inh 52.2%, S2 tox inactive, IL-1B inflam inh 35.8, TGFb SMAD3 inh inconclusive and HepG2 tox 8.91µM*.
Screening Cc1ccc(C(=O)Nc2cccc(-c3cn4ccccc4n3)c2)cc1 returned ATXN2 expr inh -5.5%, S2 tox inactive, IL-1B inflam inh -51.6*, TGFb SMAD3 inh -20.2% and HepG2 tox -23.3%.
Screening C[C@H]1C[C@H](O)c2ccsc2S1(=O)=O returned ATXN2 expr inh 7.3% and S2 tox inactive.
`Cc1nn(-c2ccccn2)c2nc(-c3cccs3)cc(C(=O)NCc3ccco3)c12` gave ATXN2 expr inh 7.9%, S2 tox inactive, IL-1B inflam inh 0.0, TGFb SMAD3 inh inconclusive and HepG2 tox -21.2%.
For Oc1ccccc1-c1nc(/C=C/c2ccccc2)nn1-c1ccccc1 the results were ATXN2 expr inh 8.3%, S2 tox inactive, IL-1B inflam inh inconclusive, TGFb SMAD3 inh 1.2% and HepG2 tox -24.5%.
`CC(C)(C)n1ncc2c(=O)n(Cc3cccc(C#N)c3)cnc21` gave TGFb SMAD3 inh -2.8% and HepG2 tox -31.9%.
Screening COc1ccc(CC(N)c2csc(NC(=O)C(c3ccccc3)c3ccccc3)n2)cc1 (stereo unspecified) returned ATXN2 expr inh inconclusive, S2 tox inconclusive, IL-1B inflam inh -51.9*, TGFb SMAD3 inh inconclusive and HepG2 tox 11.2µM*.
Screening O=C(CC1C[C@H](C(=O)N2CCCCC2)[C@@]2(CCc3ccccc3)c3[nH]c4ccccc4c3CCN2C1=O)NCc1ccco1 (stereo partly specified) returned ATXN2 expr inh inconclusive, S2 tox inconclusive, IL-1B inflam inh -60.0*, TGFb SMAD3 inh -3.2% and HepG2 tox -41.2%.
Screening CCN(CC)S(=O)(=O)c1cc(NC(=O)c2ccc3c(c2)NC(=O)C(C)S3)ccc1C (stereo unspecified) returned ATXN2 expr inh inconclusive, S2 tox inconclusive, IL-1B inflam inh -57.9*, TGFb SMAD3 inh inconclusive and HepG2 tox -36.0%.
COC(=O)C1=C[C@@H](C(=O)OC)C2C3=C(C(=O)[C@@]2(C)NC(=O)c2ccccc2)[C@H](c2ccccc2)[C@@H]2C(=O)N(c4ccccc4)C(=O)[C@@H]2[C@@H]3C1 (stereo partly specified) was read as TGFb SMAD3 inh 2.5% and HepG2 tox -0.9%.
`Cc1ccc(-c2csc(C(O)(c3ccccc3)C(F)(F)F)n2)cc1C` (stereo unspecified) gave ATXN2 expr inh -23.6%, S2 tox inconclusive, IL-1B inflam inh -0.4, TGFb SMAD3 inh inconclusive and HepG2 tox -96.7%.
Screening CCC(NC(=O)CCl)c1ccc(C)cc1 (stereo unspecified) returned ATXN2 expr inh -2.1%, S2 tox inactive, IL-1B inflam inh -93.1*, TGFb SMAD3 inh 2.6% and HepG2 tox -0.3%.
For CC1CC/C(=C\c2ccc3c(c2)OCO3)C(=O)/C1=C/c1ccc2c(c1)OCO2 (stereo unspecified) the results were ATXN2 expr inh 31.8%, S2 tox inactive, IL-1B inflam inh -54.7*, TGFb SMAD3 inh -28.2% and HepG2 tox 6.4%.
For O=C(CC1SC(N2CCCC2)=NC1=O)Nc1ccc(C(=O)N2CCN(c3cccc(Cl)c3)CC2)cc1 (stereo unspecified) the results were ATXN2 expr inh -17.9%, S2 tox inactive, IL-1B inflam inh -50.4*, TGFb SMAD3 inh 10.7% and HepG2 tox -35.4%.
Cc1ccc(-c2nc(NCCN3CCOCC3)c3ccccc3n2)cc1 was read as ATXN2 expr inh -21.7%, S2 tox inconclusive, IL-1B inflam inh -59.1*, TGFb SMAD3 inh -12.5% and HepG2 tox -40.1%.
CN(C)S(=O)(=O)c1ccc(S(=O)(=O)Nc2ccc3c(c2)oc2ccccc23)cc1 was read as ATXN2 expr inh -4.8%, S2 tox inactive, IL-1B inflam inh 21.0, TGFb SMAD3 inh 11.2µM* and HepG2 tox -33.8%.

High-throughput results (PubChem BioAssay)
